Experimental data reported in ChEMBL document CHEMBL3988442, “University of Dundee, Small-Polar-MMV Screening Library” (2021).

Molecular target: T1, Aspartate--tRNA(Asp/Asn) ligase (Mycobacterium tuberculosis (strain ATCC 25618 / H37Rv)) (UniProt P9WFW3)
T1 sequence (whole entry): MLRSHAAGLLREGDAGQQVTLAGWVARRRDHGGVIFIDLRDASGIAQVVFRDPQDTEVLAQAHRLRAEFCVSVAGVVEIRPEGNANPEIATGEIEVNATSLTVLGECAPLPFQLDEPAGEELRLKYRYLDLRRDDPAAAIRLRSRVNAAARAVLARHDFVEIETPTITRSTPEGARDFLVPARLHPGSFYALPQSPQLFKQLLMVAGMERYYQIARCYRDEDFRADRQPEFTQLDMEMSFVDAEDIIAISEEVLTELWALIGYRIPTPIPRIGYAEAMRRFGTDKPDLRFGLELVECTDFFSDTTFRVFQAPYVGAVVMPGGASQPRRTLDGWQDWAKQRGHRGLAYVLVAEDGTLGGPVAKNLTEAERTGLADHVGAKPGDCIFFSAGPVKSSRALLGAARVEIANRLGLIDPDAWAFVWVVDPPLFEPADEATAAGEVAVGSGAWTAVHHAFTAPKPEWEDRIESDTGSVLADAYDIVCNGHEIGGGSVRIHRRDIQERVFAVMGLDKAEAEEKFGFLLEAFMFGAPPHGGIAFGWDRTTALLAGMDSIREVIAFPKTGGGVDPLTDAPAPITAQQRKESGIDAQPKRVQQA
Test: Assay for Asp RNA synthetase-1 from Mycobacterium tuberculosis
Format: functional
Design: scale not given: in the data most compounds retested in dose-response had high values
Conditions: 30 µM

Structure (SMILES)	Percent Effect [%]
CCc1ccc(CNC(=O)NC(C)CN2CCOCC2)s1 (stereo not given)	1.38
O=C(c1ccccn1)N1Cc2nccn2CC(COc2cccnc2)C1 (stereo not given)	3.15
O=C(NCc1ccccn1)[C@H]1COC[C@H]2CN(Cc3ccoc3)C[C@H]21	-0.779
O=C(c1coc(COc2cccc(F)c2)n1)N1CC[C@H](O)[C@@H](O)C1	2.06
Cc1nc(CN2CCOC(CN(C)c3cccnn3)C2)cs1 (stereo not given)	-1.09
CCOc1cc(C(=O)N2CCCC(c3noc(C)n3)C2)ccn1 (stereo not given)	0.253
O=C(CSC1CCc2ccccc2NC1=O)NCCc1ccco1 (stereo not given)	-3.17
COCCC(=O)N1CCC2(CN(Cc3ccc(OC)c(F)c3)C2)C1	-0.524
Cc1ccccc1-c1cncc(C2CCN(C)CC2)n1	2.52
CCSCCNC(=O)C(c1cccc(C)c1)N(C)C (stereo not given)	0.569
CCc1nc(CC(=O)N2CCOCC2c2ncon2)cs1 (stereo not given)	1.11
CN(CCC(F)(F)F)C(=O)[C@H]1CSCN1C(=O)OC(C)(C)C	-5.95
CC(=O)Nc1nc(C(=O)NCc2ccc(N3CCCCCC3)nc2)cs1	6.56
CCC(C)c1noc(C2CCN(C(=O)c3cccnc3)CC2)n1 (stereo not given)	17
CN(CCC#N)C(=O)CN1CCCC1c1ccsc1 (stereo not given)	2.1
COc1ccc(CN(C)CC2CCCN2c2cccnn2)cc1F (stereo not given)	0.346
c1ccc(Oc2cc(CNCC3CNc4ccnn4C3)ccn2)cc1 (stereo not given)	-8.46
CN1CCN(CC2CC2)C(=O)c2cnc(N3CC[C@@H](O)C3)nc21	3.75
O=C1CC(c2ccncc2)c2c(c(C(=O)O)cn2-c2ccc(F)cc2)N1 (stereo not given)	2.32
CC(C)(C)n1ncc2c1CCCC2NCc1cccc2c1OCO2 (stereo not given)	-0.568

Structure (SMILES)	Percent Effect [%]
CC(NC(=O)N1CCC(OCc2ccccc2)CC1)c1nncn1C (stereo not given)	-3.22
CN(C)Cc1ccc(C2CCCCN2C(=O)c2cccc(CO)n2)cc1 (stereo not given)	-3.06
Cc1ccccc1CS(=O)(=O)CC(=O)NCc1ccccc1F	7.37
CCS(=O)(=O)CCN1CCC(N(C)Cc2noc(C(C)C)n2)C1 (stereo not given)	0
Cc1cccc(C(=O)N(C)Cc2cc(Br)cs2)n1	-0.0599
CS(=O)(=O)N1CCC2(CC1)CC(CC(=O)N1CCCC1)c1ccccc12 (stereo not given)	5.87
Cn1cnc2c1C(COCC1CCOCC1)CN(C1CCOCC1)C2 (stereo not given)	3.46
CC(C)c1n[nH]c(C2CN(C(=O)CCn3ccccc3=O)CCO2)n1 (stereo not given)	-1.85
Cc1ccn(-c2ccccc2NCc2ccccn2)n1	0.661
Cc1ccoc1-c1nnc(CN2CCCC(Cn3cncn3)C2)o1 (stereo not given)	1.01
Cc1ccc(C(=O)N2CCn3cc(CN(C)Cc4ccco4)nc3C2)o1	-0.889
Cc1nn(-c2ccccc2)nc1C(=O)N1CCCC1c1cnn(C)c1 (stereo not given)	2.1
COCC1CN(C(=O)CNC(C)=O)Cc2ncnn2C1 (stereo not given)	0.773
O=C(CCOc1ccc(Cl)cc1)N1CCN(c2cnccn2)CC1	0.879
COc1ncccc1CNc1cc(N2CCCC2CO)ncn1 (stereo not given)	-0.88
CN(C)c1cncc(C2CCN(C(=O)CO)CC2)n1	2.1
CCc1ccc(C(=O)N2CCCC(c3noc(CC)n3)C2)o1 (stereo not given)	-2.33
CC(C)CC(=O)N1C[C@@H]2CCN(c3ncccn3)C[C@@H]2C1	4.21
Cc1ccc(-n2nnc(CC(=O)N3CCSCC3)c2C)cc1	2.79
CCCc1n[nH]c(C2CN(CCCS(C)(=O)=O)CCO2)n1 (stereo not given)	-3.39
